Measurements as given in the supplement of paper PMC10127200.
Where a name gives a salt, the structure may show the parent alone.

tested on: HEPG2; assay: Euclidean distance of Cell Painting phenotypic profile (signed KS, 77 features) to DMSO centroid (dimensionless distance); 5 or 10 uM (library dependent); higher = stronger phenotypic change vs DMSO (phenoactivity); settings: 48 h
In short: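 Harmony extracted 77 features from 20X confocal images (9 fields/well) of stained cells, scoring each as a signed Kolmogorov-Smirnov statistic against same-plate vehicle wells. The cells, five cancer lines and a healthy fibroblast line, had received library compounds for 48 h at 10 or 5 uM depending on library, with 0.1% DMSO final. Phenoactivity is the Euclidean distance from each plate-position-corrected, correlation-weighted, top-dose replicate-averaged profile to the median vehicle profile.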

Point of comparison: O=C(O)CNC(=O)c1ncc(-c2cccc(Cl)c2)cc1O [Vadadustat], Euclidean distance 0.8. Against it:
- COc1nc(C)nc(Cl)c1NC1=NCCN1 [Moxonidine] — higher, 2.14
- CO[C@H]1C[C@@H]2CC[C@@H](C)[C@@](O)(O2)C(=O)C(=O)N2CCCC[C@H]2C(=O)O[C@H]([C@H](C)C[C@@H]2CC[C@H](n3cnnn3)[C@H](OC)C2)CC(=O)[C@H](C)/C=C(\C)[C@@H](O)[C@@H](OC)C(=O)[C@H](C)C[C@H](C)/C=C/C=C/C=C/1C [Zotarolimus(ABT-578)] — higher, 1.45
- N#CC(c1ccnc(OCc2ccc(CN3CCOCC3)cc2)n1)c1nc2ccccc2s1 (centres undefined) [Bentamapimod] — higher, 1.38
- CC(N/C(=N\C#N)Nc1ccncc1)C(C)(C)C (centres undefined) [Pinacidil] — lower, 0.55
- CN1CCN2c3ncccc3Cc3ccccc3C2C1 (centres undefined) [Mirtazapine] — lower, 0.332
- Cc1cn([C@H]2C=C[C@@H](CO)O2)c(=O)[nH]c1=O [Stavudine (d4T)] — lower, 0.716
- CN1CCC(NC(=O)c2cc(-c3c(O)cc(O)cc3Oc3ccc([N+](=O)[O-])cc3)on2)CC1 — higher, 5.17
- CN1[C@@H]2CC[C@H]1C[C@@H](OC(=O)c1c[nH]c3ccccc13)C2 [Tropisetron] — higher, 1.1
- Cc1cc(C)cc(OCC2CNC(=O)O2)c1 (centres undefined) [Metaxalone] — lower, 0.417
- O=C(Nc1ccc(Cl)cc1)Nc1ccc(Cl)c(Cl)c1 [Triclocarban] — higher, 3.53
- CC1(C)O[C@H]2CC(=O)OC[C@]23[C@H]2CC[C@@]4(C)[C@H](c5ccoc5)OC(=O)[C@H]5O[C@]54[C@]2(C)C(=O)C[C@@H]13 [Limonin] — higher, 1.05
- CN1CCC(=C2c3ccccc3C=Cc3ccccc32)CC1 [Cyproheptadine hydrochloride] — higher, 2.26
- CC1(C)S[C@@H]2[C@H](NC(=O)[C@H](N)c3ccc(O)cc3)C(=O)N2[C@H]1C(=O)O [Amoxicillin trihydrate] — lower, 0.529
- Oc1ccc(C2CNCCc3c2cc(O)c(O)c3Cl)cc1 (centres undefined) [Fenoldopam mesylate] — higher, 1.19
- O=C1NC(=O)/C(=C/c2cccc(C(F)(F)F)c2)S1 — lower, 0.755
- CCOC(=O)[C@H](CCc1ccccc1)N[C@@H](C)C(=O)N1Cc2cc(OC)c(OC)cc2C[C@H]1C(=O)O [Moexipril HCl] — higher, 2.35
- CCCC(=O)O[C@]1(C(=O)CCl)[C@H](C)C[C@@H]2[C@@H]3CCC4=CC(=O)C=C[C@]4(C)[C@]3(F)C(=O)C[C@@]21C [clobetasone butyrate] — higher, 1.73
- Oc1ccc(OCc2ccccc2)cc1 [Monobenzone] — higher, 0.99
- O=C(Nc1ccncc1)c1cc([N+](=O)[O-])ccc1Cl — higher, 1.09
- CN(C)C[C@@H]1CCn2cc(c3ccccc32)C2=C(C(=O)NC2=O)c2cn(c3ccccc23)CCO1 — higher, 3.22
- Cc1cc(Nc2ncnc3ccc(-c4ccc(CNCCS(C)(=O)=O)o4)cc23)ccc1Oc1ccn2ncnc2c1 [HER2-Inhibitor-1] — higher, 1.3
- CC(C)(C)C(=O)Oc1ccc(S(=O)(=O)Nc2ccccc2C(=O)NCC(=O)O)cc1 [Sivelestat (ONO-5046)] — lower, 0.614
- Cc1cc(OCCCS(C)(=O)=O)cc(C)c1-c1cccc(COc2ccc3c(c2)OC[C@H]3CC(=O)O)c1 — higher, 1
- COc1cc2c(cc1OC)CN(CCc1ccc(NC(=O)c3cc(OC)c(OC)cc3NC(=O)c3cnc4ccccc4c3)cc1)CC2 [Tariquidar] — higher, 0.844
- COc1nccnc1NS(=O)(=O)c1ccc(N)cc1 [Sulfalene(SMPZ)] — lower, 0.406
- CC(=O)O[C@@]12CO[C@@H]1C[C@H](O)[C@@]1(C)C(=O)[C@H](O)C3=C(C)[C@@H](OC(=O)[C@H](O)[C@@H](NC(=O)OC(C)(C)C)c4ccccc4)C[C@@](O)([C@@H](OC(=O)c4ccccc4)[C@H]21)C3(C)C [Docetaxel] — higher, 2.16
- CC(C)Cn1cnc2c(N)nc3ccccc3c21 [Imiquimod] — lower, 0.448
- CC(=O)N1CCN(CCOc2ccc(C3CCN(C4=Nn5c(nnc5C(F)(F)F)CC4)CC3)cc2)CC1 — higher, 2.06
- CC1(C)CC(=O)c2c(C(F)(F)F)nn(-c3ccc(C(N)=O)c(N[C@H]4CC[C@H](OC(=O)CN)CC4)c3)c2C1 — higher, 3.05
- Cc1cc(CN2CCN(c3c(Br)cnc4nc(-c5ccc(N6CCN(C)CC6)cc5)[nH]c34)CC2)no1 — higher, 1.67
- O=C(NC(NC(=S)Nc1ccc(F)c([N+](=O)[O-])c1)C(Cl)(Cl)Cl)C(c1ccccc1)c1ccccc1 (centres undefined) — higher, 1.56
- CC(C)CC(N)=O [Isovaleramide] — higher, 1.21
- CC(C(=O)O)c1ccc2c(c1)CC(=O)c1ccccc1S2 (centres undefined) [Zaltoprofen] — lower, 0.423
- O=C1CN(/N=C/c2ccc(-c3ccc([N+](=O)[O-])cc3)o2)C(=O)N1 [Dantrolene sodium hemiheptahydrate] — lower, 0.638
- Cc1cnc(Nc2ccc(N3CCN(C)CC3)cc2)nc1Nc1cccc(S(=O)(=O)NC(C)(C)C)c1 — higher, 2.58
- Clc1ccc(COC(Cn2ccnc2)c2ccc(Cl)cc2Cl)cc1 (centres undefined) [Econazole] — higher, 1.09
- CC(C)NC(=N)NC(=N)Nc1ccc(Cl)cc1 [Proguanil] — higher, 0.823
- NC(=O)N[C@@H](CCC(=O)O)C(=O)O [Carglumic Acid] — lower, 0.389
